Our source for the growth values is PubChem BioAssay (NCI).

What all share (assay): NCI-60 one-dose screen, 48 h (100 = growth as untreated, 0 = no growth, -100 = all killed)
Holding throughout (settings): 10 µM unless noted

Test [1] relates to NCI-H23 lung.
Test [2] relates to NCI-H226 lung.
The subject of test [3] is NCI-H322M lung.
The test system of test [4] is HOP-62 NSCLC.
The subject of test [5] is NCI-H460 lung.
The test system of test [6] is HOP-92 NSCLC.
Test [7] relates to NCI-H522 lung.
The test system of test [8] is A549/ATCC NSCLC.
Test [9] deals with 786-0 renal.
Test [10] has as its system COLO 205 colon.

Compounds without any hit were thinned out: in the full panel of roughly 83,000, 20% have a hit.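 Cells were grown in 96-well plates and exposed to the test compound at a single concentration for 48 hours; results are reported as percent growth, with values below 10 considered active.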 Unmarked numbers belong to inactive results. Calls of active or inactive are those of the source.

For `CC(Nc1ncnc2ccc(-c3ccc4oc(N)nc4c3)cc12)c1ccccc1` (stereo not given), the growth in [1] was 16.4%; in test [2], -10.2% (active); in test [3], -24.9% (active); in [4] it was -53.1% (active); in test [5] it was 3.34% (active); in test [6], -45.9% (active). Besides, the growth was 18.4% in test [7], 13.3% in [8], -48.2% (active) in [9] and 14% in test [10].

Take `Cc1ccc(C(=O)Nc2ccc(-n3ccnc3)c(C(F)(F)F)c2)cc1C#Cc1cnc2cccnn12`: the growth in test [1] is 13.3%; in [2], -52.4% (active); in test [3], 44.5%; in [4] it was -20.3% (active); in test [5] it was 18.8%; in test [6], -14.1% (active). Further, the growth in test [7] is -20% (active); in test [8] it was 28.8%; in test [9], 14%; in [10], 22.5%.

With `COc1ccc(NC2=C(I)C(=O)C(C)=C(C)C2=O)cc1`, the growth in [1] is 32.2%; in [2], 78.1%; in test [3] it was 95%; in [4], 85.4%; in test [5], 97.9%; in test [6], 31.4%. In addition, the growth in test [7] was 18.5%; in test [8], 83.8%; in test [9], 42.2%; in test [10], 123%.

With `CCC(=O)c1cc(C(=O)OC)c2ccc3c4ccccc4ccc3n12`, the growth was 85.2% in test [1]; 50.4% in test [2]; 93.5% in [3]; 65.4% in [4]; 26.1% in test [5]; 88.7% in test [6]. The growth in test [7] was 102%; in test [8], 67.9%; in test [9], 66.8%; in [10], 80.5%.

Turning to `COc1ccc(N=Nc2c(N)nn3c(-c4cc5cc(Br)ccc5oc4=O)ccnc23)cc1`, the growth in test [1] was -4.72% (active); in [2], -42.1% (active); in test [3], 30.1%; in test [4], 2.1% (active); in test [5], 3.1% (active); in [6], -3.29% (active). In addition, the growth in test [7] is 0.558% (active); in test [8] it was 39.3%; in [9], 5.11% (active); in test [10], 35.8%.

As to `O=c1c(-c2nc(-c3ccccc3)c(-c3ccccc3)[nH]2)coc2ccc(F)cc12`, the growth in test [1] was 60.7%; in test [2], 65.1%; in test [3], 73.1%; in [4], 70.1%; in test [5] it was 19%; in test [6], 88.1%. The growth in test [7] was 71.7%; in test [8] it was 40%; in test [9] it was 87.2%; in [10], 53%.

Turning to `O=C(NN1C(=O)/C(=C/C=C/c2ccc([N+](=O)[O-])o2)SC1=S)c1ccc(O)cc1`, the growth in [1] was -85.7% (active); in test [2] it was -86.3% (active); in test [3] it was -78.5% (active); in test [4], -99.5% (active); in [5], -54% (active); in test [6], -81% (active). The growth was -98.1% (active) in test [7], -81.5% (active) in [8], -90.4% (active) in test [9] and -94.8% (active) in [10].

Consider `CN1CCN(C(=O)CCN(C(=O)Oc2cc3c(c4ccccc24)[C@H](CCl)CN3C(=O)c2cc3cc(OCCCN4CCC4)ccc3[nH]2)[C@H]2CCSSC2)CC1`, for which the growth in [1] is -73.3% (active); in test [2], -17.9% (active); in [3], -48% (active); in test [4] it was -77.4% (active); in test [5], 2.93% (active); in [6], -32.1% (active). Besides, the growth in test [7] was -74.4% (active); in test [8], -61.5% (active); in test [9], -90.8% (active); in test [10], -80% (active).

For `COC(=O)c1cccc(Oc2ccc(NC(=O)Nc3cc(C(F)(F)F)ccc3F)cc2)c1`, the growth is 69.3% in test [1]; 57.5% in [2]; 91.1% in [3]; -8.81% (active) in [4]; 30.6% in test [5]; 40.7% in test [6]. Also, the growth in test [7] was 49.8%; in test [8] it was 47%; in test [9], 47.3%; in test [10], 88.2%.

Consider `COc1ccc(/C=C/c2nc3ccccc3c(=O)n2CC(=O)Nc2ccccc2)cc1`, for which the growth in test [1] was 42.6%; in test [2] it was -26.4% (active); in [3], 46.8%; in test [4], 2.16% (active); in [5] it was 37%; in test [6], -0.34% (active). In addition, the growth in [7] is 89.2%; in test [8], 27.5%; in test [9], -42.6% (active); in [10], 71%.

`COc1cc(/C=C/C(=O)c2cnn(-c3cc(=O)[nH]c4ccc(Cl)cc34)c2C)cc(OC)c1OC`: the growth in test [1] was -55.9% (active); in [2] it was -24.2% (active); in test [3], 7.2% (active); in test [4], -68.3% (active); in [5] it was -39.1% (active); in test [6] it was -11.9% (active). In addition, the growth was -62.9% (active) in test [7], -17.1% (active) in [8], -43.9% (active) in [9] and -67.7% (active) in [10].

Consider `Nc1cc(-c2c[nH]c3ccc(Br)cc23)nc2cc(-c3c[nH]c4ccccc34)nn12`, for which the growth in test [1] is -68.9% (active); in [2], 3.69% (active); in test [3], -18.8% (active); in [4], -61.9% (active); in [5], -53.1% (active); in [6], -50.8% (active). In addition, the growth in test [7] was -77% (active); in [8] it was -47.2% (active); in test [9], -68.2% (active); in test [10], -87% (active).

With `CNS(=O)(=O)N1CCc2c(Br)c3c(c(OC)c2C1CCc1ccccc1)OCO3` (stereo not given), the growth was -19.5% (active) in [1]; -70.3% (active) in test [2]; 4.7% (active) in test [3]; -18.6% (active) in test [4]; -67.7% (active) in test [5]; -54.3% (active) in test [6]. Besides, the growth in test [7] is -12.3% (active); in test [8], 16.6%; in test [9], -44.9% (active); in test [10], -51.3% (active).

As to `Cn1cc(-c2cc(N)n3nc(-c4c[nH]c5ccccc45)cc3n2)c2cc(Br)ccc21`, the growth is -75.2% (active) in [1]; -11.9% (active) in test [2]; -37.2% (active) in test [3]; -76.9% (active) in test [4]; -59% (active) in [5]; -74.5% (active) in test [6]. Also, the growth in test [7] was -74.7% (active); in [8], -50% (active); in test [9], -73.7% (active); in [10], -90.1% (active).

As for `Fc1ccccc1CNc1nc(SCCN2CCOCC2)nc2c1cnn2CC(Cl)c1ccc(Br)cc1` (stereo not given), the growth in [1] is 45.1%; in test [2], 31.8%; in [3], 75.2%; in test [4], 40%; in test [5], 17%; in [6], 26%. The growth was 58.1% in [7], 27.7% in test [8], 8.8% (active) in test [9] and -9.47% (active) in test [10].

For `CN1CCN(c2ccc3c4c(cccc24)C(=O)N(c2cccc(-c4nn(-c5ccccc5)cc4-c4nc5ccccc5s4)c2)C3=O)CC1`, the growth in test [1] is 97.9%; in test [2], 95.9%; in test [3], 111%; in [4], 114%; in [5] it was 18.5%; in [6], 71.7%. Further, the growth in test [7] is 110%; in test [8], 97.9%; in [9] it was 46.5%; in test [10] it was 91.1%.

Take `CCOC(=O)/C(F)=C/C1CC1C1CCN(C(=O)OC(C)(C)C)CC1` (stereo not given): the growth in [1] was 93.8%; in [2], 95.2%; in test [3], 102%; in test [4], 118%; in [5], 98.1%; in [6], 119%. The growth in [7] is 104%; in [8], 78.4%; in test [9], 105%; in test [10] it was 72.4%.

In the case of `O=C(N/N=C/c1ccc(-c2cccc([N+](=O)[O-])c2)s1)c1[nH]c2ccc(Br)cc2c1-c1ccccc1`, the growth in test [1] was 81.3%; in test [2] it was 94.8%; in test [3] it was 99.2%; in [4], 64.4%; in [5], 84.6%; in test [6] it was 94.4%. Also, the growth was 66.5% in [7], 91.4% in test [8], 92.6% in [9] and 97.7% in [10].

In the case of `Cn1cc(-c2cc(N)n3nc(-c4c[nH]c5ccc(F)cc45)cc3n2)c2cccnc21`, the growth in test [1] is -68.2% (active); in [2], -67.5% (active); in test [3], -37.5% (active); in [4] it was -85.9% (active); in test [5], -50.6% (active); in [6], -73.7% (active). In addition, the growth in [7] was -68.8% (active); in test [8] it was -87.1% (active); in test [9], -95.2% (active); in [10], -79.1% (active).

As to `Cc1ccc2nc(COc3ccc(C(=O)NNC(=O)Nc4ccc(Cl)c(C(F)(F)F)c4)cc3)[nH]c2c1`, the growth is 25.9% in test [1]; 54.2% in test [2]; 22.3% in test [3]; 6.46% (active) in [4]; 32.8% in test [5]; -22.6% (active) in test [6]. Besides, the growth is 41% in test [7], 17.1% in test [8], 50.1% in test [9] and 84.1% in test [10].

Turning to `COc1ccccc1Nc1nnc(-c2c[nH]c3ccccc23)o1`, the growth in [1] is 12.6%; in test [2], 47.1%; in test [3], 43.5%; in [4] it was 26.3%; in test [5], 10.8%; in test [6], 16.1%. The growth in test [7] is -31.5% (active); in test [8] it was 21.9%; in test [9], 9.22% (active); in test [10], -38.8% (active).

With `S=C(Nc1ccc(OCc2nc3ccc(Cl)cc3[nH]2)cc1)NC1CCCCC1`, the growth in test [1] was -68.3% (active); in test [2] it was -1.48% (active); in test [3], 9.78% (active); in [4], -20.7% (active); in test [5] it was -21.5% (active); in test [6] it was -4.42% (active). Also, the growth is -21.4% (active) in [7], 15.6% in test [8], -20.6% (active) in [9] and -68.4% (active) in [10].
